# From PubChem
# IMPase Li cell = IMPase inhibition in cells with lithium potentiation. Potency, µM (series often up to 59.4 µM), inactives show at the top dose activity, negative = IMPase inhibition, hits mostly inhibitors. actives 0.35% (n = 210,000). CHO-M1 cells, IP1 TR-FRET (IP-One), carbachol + lithium. AID 1457;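 note: IP1 builds up when IMPase is blocked and the TR-FRET signal falls; potency is the fitted concentration of half-maximal effect; plate controls were basal vehicle for no effect and high inhibitor control for full effect; nearly all actives have a fitted effect of over 50% in size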
#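 CHO cells stably expressing M1 receptor (2000/well, cultured 16–30 h) treated 30 min at 37C with compound plus low lithium. Cytosolic IP1 by TR-FRET (665/620 ratio and 620 channel) after 10 min lysis; AC50 by Hill fit.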
# PNC inhibitor = perinucleolar compartment assembly inhibition | PC3M PTB-GFP, PNC prevalence imaging, 16 h; active compounds read low | activity change (PNC), negative = inhibition, % at 10 µM | AID 2417 | actives 3.1% (n = 140,000);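 active = readout at or below -70, meaning at least 70% loss of cells showing the perinucleolar compartment, a nuclear body marking cancer cells; inconclusive = readout between -30 and a set limit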;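 note: plate controls were DMSO wells for no effect and camptothecin positive control wells for full effect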
#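 PC3M cells stably expressing PTB-GFP, 750–1000 cells/well, treated 16 h at 37 °C with compound (23 nl of library stock), in duplicate. After paraformaldehyde fixation and Hoechst stain, imaged at 20x; PNC prevalence scored by image analysis.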
# 12-hLO inh = inhibitors of human 12-lipoxygenase (ALOX12) | P18054 | purified 12-hLO, xylenol orange hydroperoxide absorbance | Potency, µM (top dose mostly 57.1 µM), for the others: top-dose activity change, negative = inhibition, hits mostly inhibitors | actives 0.12% (n = 150,000) | AID 1452; note: potency is the fitted concentration of half-maximal effect; % is set by controls: 0 for no effect and ±100 for the full control effect; nearly all actives have a fitted effect of over 55% in size
#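 Purified human 12hLO (150 nM), preincubated 15 min with compound, then 40 uM arachidonic acid for 30 min, room temperature, Hepes pH 7.0 with 0.01% Triton X-100. Hydroperoxide detected by ferrous iron/xylenol orange; 573/405 nm absorbance ratio gives reaction progress.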
# IMPase cell inh = cell-permeable inhibitors of inositol monophosphatase (IMPase). P97697. CHO-M1 cells, IP1 accumulation, HTRF TR-FRET ratio. inhibition (IP1 accumulation), % at 46.1 µM. 120,000 tested, under 10 active. AID 901; active = well fitted curve in the direction sought with a large enough effect in the signal ratio, not every such curve was filed as active; inconclusive = small, poorly fitted or top-dose-only effect, or a change in a side signal; inactive = no such curve, though single readings can be large or run the other way; the % refers to the signal ratio;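 note: cells stimulated with carbachol in lithium chloride buffer; plate controls were DMSO basal wells for no effect and reference inhibitor wells for full effect; higher means more IMPase inhibition seen as more IP1 and lower FRET ratio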
#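 Measured: the HTRF emission ratio (665/620 nm) plus the 620 nm donor channel, each fitted to the Hill equation to give AC50. Cells were CHO-M1 given compounds up to 46 uM and a 30 min carbachol stimulation at 37C.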
# HPGD inh = HPGD (human) dehydrogenase inhibition; Potency, µM, inactives show at the top dose activity change, negative = inhibition, hits mostly inhibitors; AID 894; purified HPGD, NADH fluorescence kinetic, PGE2 substrate; actives 4.3% (n = 150,000); P15428; active = well fitted inhibition curve with a large enough effect, not every such curve was filed as active; inconclusive = small, poorly fitted or top-dose-only effect, or another doubt; inactive = no such curve, though single readings can be large or run the other way; note: potency is the fitted concentration of half-maximal effect; % is set by controls: 0 for no effect and ±100 for the full control effect
# Target sequence (P15428 whole entry, looked up): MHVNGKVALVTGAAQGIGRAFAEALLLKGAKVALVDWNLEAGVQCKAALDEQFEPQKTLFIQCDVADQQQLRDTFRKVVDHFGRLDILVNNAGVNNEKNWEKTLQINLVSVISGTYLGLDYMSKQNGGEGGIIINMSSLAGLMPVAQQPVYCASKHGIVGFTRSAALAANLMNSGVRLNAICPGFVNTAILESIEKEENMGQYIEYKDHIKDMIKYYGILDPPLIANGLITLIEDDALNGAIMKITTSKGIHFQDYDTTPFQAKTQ
#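 NADH formation kinetics: reaction with 30 uM PGE2 and 1 mM NAD+ (final), 20 nM enzyme, Tris-HCl pH 8 with Tween 20, after 15 min compound preincubation at room temperature. Fluorescence change, last versus first of five reads.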
# ALDH1A1 inh-1 = ALDH1A1 (human) enzyme inhibition; actives 7.3% (n = 220,000); Potency, µM (series often up to 75.3 µM), for inactives: top-dose activity, negative = inhibition, usual class: inhibitors; Purified ALDH1A1, NADH fluorescence, propionaldehyde substrate; AID 1030; active = well fitted inhibition curve with a large enough effect, not every such curve was filed as active; inconclusive = small, poorly fitted or top-dose-only effect, or another doubt; inactive = no such curve, though single readings can be large or run the other way;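 note: potency is the fitted concentration of half-maximal effect; plate controls were no enzyme wells and a reference inhibitor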
# HPGD inh conf = human HPGD enzyme inhibition, confirmation. actives 90% (n = 90). shares compounds with HPGD inh. Potency, µM (highest dose often 57.1 µM), for the others: at the highest dose activity change, negative = inhibition, hits mostly inhibitors. recombinant HPGD, NADH fluorescence, PGE2 substrate. AID 2429; calls by dose curve
# ALDH1A1 inh-2 = Inhibits human ALDH1A1, confirmation and counter-screen; AID 493210; purified ALDH1A1, NADH fluorescence, propionaldehyde/NAD+; shares compounds with ALDH1A1 inh-1; Potency, µM (titrated, usually from 57.1 µM), inactives show at the highest dose activity change, negative = inhibition, actives largely listed as inhibitors; actives 90% (n = 90); calls by dose curve
# An asterisk follows results filed as active; u = inconclusive; x = not tested or not shown; [ ] = another dose, or the depositor's remark. The list is not random: actives were taken first. Their share in the collection is about 11%. Unless noted, calls come from the whole dose curve; as a rule, active = well fitted curve in the direction sought with a large enough effect; inconclusive = small, poorly fitted or top-dose-only effect, or another doubt; inactive = no such curve, though single readings can be large; an effect the other way counts as inactive or inconclusive.
SMILES,IMPase Li cell,PNC inhibitor,12-hLO inh,IMPase cell inh,HPGD inh,ALDH1A1 inh-1,HPGD inh conf,others
O=C1CCCC2C3CC(CN12)C1CCCCN1C3 (configuration not stated),2.3%,x,8.0%,x,-6.1%,6.2%,x,
CC(=O)Nc1ccccc1OP1(=O)COc2ccccc2OC1,24.4%[38.3 µM],u,2.1%,u,-5.3%,2.5%,-11.3%,
COC(C)C(O)(C(=O)OC1=CCN2CC[C@H](O)[C@H]12)C(C)C (some centres not stated),27.2%,x,-0.2%,6.7,4.2%,10.1%,x,
Cc1ccc(-c2nc(N3CCOCC3)s[n+]2-c2ccccc2)cc1,2.1%,24.2,-4.2%,x,0.159µM*,2.51µM*,3.16µM*,
COc1ccc2c(c1)CCC1C2CC[C@@]2(C)C1CC[C@@H]2NCCCCCCN1C(=O)C=CC1=O (some centres not stated),15.0%,x,x,x,-11.6%,0.501µM*,x,ALDH1A1 inh-2=5.01µM*
